Bioassay records deposited in PubChem by several laboratories.
This is a sample that favours compounds with a hit; in the whole collection about 5.1% have one here.
TMEM16A act: TMEM16A chloride channel activators or potentiators, primary screen, cell-based, HTS. Anoctamin-1 (Mus musculus), Q8BHY3. B-score at 10 µM. 340,000 tested, 0.3% active. AID 623877, 2012. HEK293 TMEM16A/YFP-H148Q/I152L, iodide quench fluorescence; active compounds read low;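 active means fluorescence-ratio B-score plate-corrected deviation score at least 3 library SD below zero, with starting fluorescence score within 5 deviations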;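 further: channel opened by trigger with iodide after compound preincubation; score built on the fluorescence ratio of max minus min over baseline; more negative score means more quench and so TMEM16A activation or potentiation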
MPTP inh: mitochondrial permeability transition pore inhibitors, primary screen, biochemical, isolated mouse mitochondria, absorbance. Ca2+ swelling absorbance, 30 min. inhibition, % at 10 µM. 360,000 tested, 1.4% active. AID 602449, 2012;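 active means inhibition of 50% or more, scaled per plate between neutral and stimulator controls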;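 further: 0% = DMSO wells given calcium and 100% = 1 mM EGTA wells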
CRFBP-R2 block: antagonists of CRF-BP/CRF-R2 complex, primary screen, cell-based, HEK293, calcium dye fluorescence, uHTS. 350,000 tested, 0.59% active. inhibition, % at 11.8 µM. CRF-induced calcium fluorescence. AID 588475, 2011;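 active means inhibition of the ligand-induced calcium signal above about 50% at the single tested concentration, limit read from the data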
CRFBP-R2 agonist: agonists of CRF-BP/CRF-R2 complex, primary screen, cell-based, HEK293, calcium dye fluorescence, uHTS | AID 588473, 2011 | activation, % at 13.2 µM | 350,000 tested, 0.46% active | calcium dye fluorescence (FLIPR); percent of saturating CRF peptide response | CRF-binding protein / CRF receptor 2 complex (human);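 active means activation of at least 50%, plus an integration ratio under a set limit after plate pattern correction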;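 further: plate controls were neutral control wells without compound for no effect and CRF at EC100 for full effect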
TMEM16A inh: TMEM16A chloride channel inhibitors, primary screen, cell-based, HTS; Anoctamin-1 (Mus musculus), Q8BHY3; HEK293 TMEM16A/YFP iodide influx fluorescence, ionomycin; normalized B-score (activity score, 25-100; higher = stronger inhibition) at 10 µM; 310,000 tested, 1.2% active; AID 588511, 2011;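 active means ratio plate-corrected score three or more library SD toward inhibition, starting fluorescence score within five deviations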;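 further: score derived from kinetic fluorescence span divided by baseline fluorescence per well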
NR3A LBD binder: binders of NR3A ligand-binding domain, primary screen, biophysical, differential scanning fluorimetry, uHTS. Glutamate receptor ionotropic, NMDA 3A (GRIN3A) ligand-binding domain. Tm shift relative to glycine control, % at 25 µM. NR3A LBD differential scanning fluorimetry, Tm shift; 0% = protein alone, 100% = glycine-bound protein. AID 1259313, 2017. 340,000 tested, 2.5% active;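 active means melting temperature shift of at least 10% of the positive control shift, at one fixed dose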
* hit, by the source's call; i = inactive; nt = no result given.

SMILES | TMEM16A act | MPTP inh | CRFBP-R2 block | CRFBP-R2 agonist | TMEM16A inh | NR3A LBD binder
O=C(Nc1ccc(S(=O)(=O)N2CCCC2)cc1)c1ccc(Cl)nc1 | i | -2 | -12 | 1 | i | -2
COc1ccc(NC(=O)c2cc(-c3ccccc3O)n[nH]2)cc1Cl | i | 3 | -4 | 4 | i | 26*
Cc1cccc(C)c1NC(=O)CNC(=O)C(C)NC(C)c1ccccc1Br (stereo not drawn) | i | -2 | -5 | 1 | nt | 1
COc1cc(C(=O)NCc2ccc(C)cc2)ccc1OC(F)F | i | 1 | -3 | -3 | i | 12*
Oc1ccc(C=NNc2nc3ccccc3s2)c(O)c1 | i | 2 | -17 | 2 | nt | 38*
COc1ccccc1CNS(=O)(=O)c1ccc2c(c1)CC(C)N2C(=O)C1CCC1 (stereo not drawn) | i | 34 | 19 | 0 | 25* | -1
COc1ccc(CC(=O)OCC(=O)NC2CCCC(C)C2C)cc1OC (stereo not drawn) | i | -2 | 9 | -2 | nt | -1
COc1ccccc1Nc1nc(-c2ccc([N+](=O)[O-])cc2)nc2ccccc12 | i | 3 | 16 | 2 | i | 39*
O=c1[nH]c(C2CCN(S(=O)(=O)c3ccc4c(c3)OCCO4)CC2)nc2c1nnn2Cc1ccc(F)cc1 | i | 0 | 7 | -1 | i | -2
CCCNc1ncc2c(=O)[nH][nH]c(=O)c2n1 | i | -1 | -3 | 0 | nt | 0
COc1cc(NC(=O)COc2ccc(-n3cnnn3)cc2)cc(OC)c1OC | i | 1 | -9 | -1 | nt | 0
CCCCN1C(=O)/C(=C/C=C2\SCCN2C)SC1=S | i | 1 | -111 | 81* | nt | -6
COCC1CCCCN1C(=O)CCCn1nnnc1CN1CCC(C)CC1 (stereo not drawn) | i | -2 | -2 | 0 | i | 2
O=C(/C=C/c1ccc([N+](=O)[O-])cc1)c1cccnc1 | i | 0 | -30 | -1 | i | 24*
CC(=O)c1cccc(NC(=O)C(C)OC(=O)C2CCC2)c1 (stereo not drawn) | i | -1 | 1 | 9 | i | -1
O=c1c(/C=C(\O)c2ccc(F)cc2)nc2ccccc2n1-c1ccccc1 | i | -2 | -118 | 163* | i | -1
O=C(Nc1cccc2ncccc12)c1ccc2c(c1)OCCO2 | i | -5 | 13 | 57* | i | -2
O=C(CCN1C(=O)/C(=C/c2ccccc2)SC1=S)NNC(=O)c1ccncc1 | i | 7 | -2 | -3 | i | 0
Cc1ccc(OC(=O)NC2CCS(=O)(=O)C2)cc1C (stereo not drawn) | i | -1 | 11 | -3 | i | 11*
Cc1nc(Sc2ccccc2)c(C#N)cc1-c1ccccc1 | i | 2 | 53* | 6 | i | 2
CN(C)C(CNC(=O)c1ccc(C2SCCS2)cc1)c1ccccc1 (stereo not drawn) | i | -3 | 8 | 0 | i | 2
Cc1ccc(S(=O)(=O)NCC(=O)OCC(=O)NCc2ccc3c(c2)OCO3)cc1 | i | 2 | -2 | 1 | nt | 2
CC1=CC(C)(C)N2C(=O)C3(C(C#N)=C(N)OC4=C3C(=O)CCC4)c3c(C)c(C)cc1c32 (stereo not drawn) | i | -1 | 10 | -1 | i | 0
CC1CCC(NC(=O)c2cccn2C)CC1 (stereo not drawn) | i | -2 | 1 | 0 | nt | 0
COC(=O)c1c(NC(=O)COC(=O)c2ccc(NC(=O)CC#N)cc2)sc2c1CCCCC2 | i | 7 | -9 | -1 | i | 19*
O=C(Nc1cccc(-c2cn3cccnc3n2)c1)Nc1ccccc1F | i | 0 | -4 | -1 | i | 12*
OCCCNc1ncnc2c1ncn2[C@H]1CN(Cc2ccco2)C[C@@H](CO)O1 | nt | -1 | nt | nt | nt | nt
